Sampled rows, rich in hits. Any-hit rate of the full collection: about 2.9%.
PfHsp90 yeast 2: inhibits growth of yeast expressing Plasmodium falciparum Hsp90; S. cerevisiae expressing PfHsp90, BacTiter-Glo ATP, 48 h; yeast lacking PDR1 and PDR3 efflux regulators; inhibition, % at 9.4 µM; 0.32% of 310,000 active;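 active means every replicate shows inhibition above about 80%, whatever the replicate mean, limit read from the data; inconclusive means mean inhibition reaches the set limit but some replicate falls short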;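 further: 0% = DMSO neutral controls and 100% = 20 µM radicicol positive controls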
TRPM1 prom inh: reduces MITF-dependent TRPM1 promoter luciferase signal. SK-MEL-5 TRPM1 promoter luciferase, 24 h. inhibition, % at 12.5 µM. 0.83% of 330,000 active. AID 488899;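 active means mean inhibition across replicates of 60% or more, whatever share of single replicates reaches that level; inconclusive means some that reach 60%, reason not given; inactive means mean inhibition across replicates below 60%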
Glyco luc inh: blocks N-linked glycosylation in D54 reporter cells. D54 ERlucT glycosylation luciferase reporter, 24 h; percent of 100 nM tunicamycin response. reporter increase, % at 12.5 µM. 0.23% of 360,000 active. AID 588692;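 active means mean luciferase reporter signal, scaled so untreated is 0 and the glycosylation-blocking control 100, at or above a set limit in every replicate; inconclusive means mean reaches the limit but not every replicate does; inactive means mean below the limit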;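 further: luciferase carries N-glycosylation sites so blocking glycosylation raises the light; 0% = median of neutral control wells and 100% = median of 100 nM tunicamycin wells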
MITF TRPM1 HTS: MITF TRPM1 promoter activation in melanoma cells; activation, % at 12.5 µM; 0.75% of 300,000 active; SK-MEL-5 TRPM1-promoter luciferase, 24 h; % of positive control, neutral wells = 0;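 active means mean activation of at least 80% with every replicate also reaching 80%; inconclusive means mean reaches 80% but some replicate falls short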;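 further: 0% = neutral control wells and 100% = parthenolide positive control wells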
Wnt act: activates Wnt/beta-catenin signaling in a reporter cell assay. activator, plate reader. activation, % at 9.35 µM. 1.2% of 300,000 active. AID 743398; in the data active means activation above about 30%, passing the limit was not always enough; inconclusive means no clear call, values can overlap the other calls;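 further: 0% = neutral control wells and 100% = positive control wells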
NSD2 inh: blocks human histone methyltransferase NSD2 | NSD2 peptide methylation, AlphaScreen, 120 min | inhibition, % at 12.5 µM | 0.54% of 310,000 active | AID 743445; in the data active means inhibition above about 50%
Alpha artifact: interferes with AlphaScreen signal, flagging NSD2 false positives | 9.4% of 1,500 active | AlphaScreen artifact counterscreen, preloaded methylated H4 peptide | AID 1053174 | shares compounds with NSD2 inh | AC35, µM (series often up to 10 µM), for inactives: at the highest dose activity change, negative = signal loss; call rule not given here
Numbers without * were called inactive; ? = inconclusive; / = no result given; + = active, no number.

SMILES	PfHsp90 yeast 2	TRPM1 prom inh	Glyco luc inh	MITF TRPM1 HTS	Wnt act	NSD2 inh	Alpha artifact
CCOc1cc(C(=O)NCC(=O)N2CCC3(CC2)NCCc2[nH]cnc23)cc(OCC)c1OCC	3	12	-2	-10	-1	56*	0%
Cc1cc(C)c(NC(=O)C2CC(=O)N(c3ccc4c(c3)OCCO4)C2)c(C)c1 (stereo unspecified)	-41	5	0	/	/	106*	-4%
NNC(=O)c1nc(-c2ccccc2)cc(-c2ccccc2)n1	-11	-19	47*	/	7	54*	-7%
C=CCN(CC=C)Cc1c(O)ccc2c1oc(=O)c1ccccc12	-12	-4	-1	9	/	51*	11%
CC1(C)Cc2cccc(OCC(=O)N3CCN(c4ccccc4)CC3)c2O1	3	7	-1	-7	/	-4	/
CC(C)c1ccc(NC(=S)N2CCCC(c3ccc(F)cc3)=N2)cc1	1	3	0	0	3	60*	0%
Cc1ncc(CO)c2c1Oc1nc(-c3ccccc3)nc(SCC(=O)N3CCOCC3)c1C2	-9	6	0	-4	-2	79*	-10%
Oc1ccc(/C=N/N2CCOCC2)c(O)c1O	23	11	0	-14	-2	87*	-2%
Cc1ccc(S(=O)(=O)N2CCC(NC(=O)c3cccnc3)CC2)cc1Cl	-11	10	6	/	-4	63*	-4%
O=C(Cc1ccccc1F)Nc1nnc(-c2cccnc2)s1	/	/	/	/	/	-3	/
Cc1[nH]n(-c2ccccc2)c(=O)c1C(c1ccc(C(=O)O)cc1)c1c(C)[nH]n(-c2ccccc2)c1=O	-11	6	3	-4	-1	57*	0%
COc1ccc(C(=O)NCc2nnc(SCC(=O)Nc3cc(C)cc(C)c3)o2)cc1OC	-12	-5	0	3	-4	75*	-3%
C[C@H](O)[C@@H]1C(=O)N2CCc3c([nH]c4cccc(-c5ccccc5)c34)[C@@H]2C[C@@H]1N(C)C(=O)C1CCCCC1	/	/	/	/	-2	/	/
N=C1/C(=C\c2ccc(Br)o2)C(=O)N=C2SC(CC(=O)N3CCOCC3)=NN12	1	4	1	-4	-2	94*	-11%
CCc1nnc(NC(=O)CCS(=O)(=O)Cc2ccccc2)s1	12	8	-5	-3	-2	-10	/
O=C(CCCN1C(=O)/C(=C\c2cccs2)SC1=S)NNC(=O)c1cccnc1	-22	2	3	-3	-1	-1	/
CCOc1nc(C)ccc1-c1noc(-c2ccccn2)n1	-1	-40	-1	42	/	-3	/
Nc1cccc2c(O)cc(S(=O)(=O)O)cc12	-10	-4	1	3	/	/	/
Cc1cc(Cl)cc(Br)c1OCCCN1C(=O)NC(C)(C)C1=O	/	3	-3	-2	/	73*	-3%
COc1cccc(NC(=O)C2CCC(CNS(=O)(=O)c3ccc4c(c3)CC(C)N4C(C)=O)CC2)c1 (stereo unspecified)	0	10	14	-9	0	2	/
Oc1ccc(/C=N/N2CCCCC2)c(O)c1O	-4	7	1	-7	-1	21	/
CN1/C(=C\C(=O)COC(=O)c2ccc(O)cc2)C(C)(C)c2ccccc21	-10	19	2	-15	-9	3	/
CCn1c(COc2ccccc2)nc2ccccc21	7	-25	-2	26	-5	-6	/
O=C(NCC(=O)N1CCN(c2ccccc2O)CC1)c1ccccc1	16	-15	0	14	7	1	/
CN(CC(=O)Nc1ccccc1Cl)C(=O)COC(=O)c1ccc([N+](=O)[O-])s1	-9	38	3	-36	-3	78*	-4%
SMILES	PfHsp90 yeast 2	TRPM1 prom inh	Glyco luc inh	MITF TRPM1 HTS	Wnt act	NSD2 inh	Alpha artifact
COC(=O)C1=C(C)N(Cc2ccccc2C(F)(F)F)C(=NCc2ccc3c(c2)OCO3)NC1CCc1ccccc1 (stereo unspecified)	/	/	/	/	-16	/	/
COc1ccc(NC(=O)c2ccc(Cl)c(NC(=O)c3cccnc3)c2)cc1	/	/	/	/	/	0	/
COC(=O)C1=C(C)N(Cc2ccc(Cl)cc2)C(=S)NC1c1cccc(Br)c1 (stereo unspecified)	/	/	/	/	-5	-2	/
O=C(COC(=O)c1ccc([N+](=O)[O-])o1)NC1CCS(=O)(=O)C1 (stereo unspecified)	14	1	2	-4	/	74*	1%
COC1=C(C)C(=O)C2=C(C1=O)C1C3CC4=C(C(=O)C(OC)=C(C)C4=O)C(CNC(=O)C(C)=O)N3C(C#N)C(C2)N1C (stereo unspecified)	-10	114*	-20	/	-26	75*	-3%
Nc1nonc1-c1nc2ccccc2n1CC(=O)N/N=C/c1ccc(-c2ccccc2C(=O)O)o1	-8	-5	5	6	6	63*	-2%
CCOC(=O)c1ccc(N=c2scc(C)n2CC)cc1	-4	-41	-12	52	?	51*	-12%
COCCNC(=O)Cc1c(C)c2c(cc(C)c3c(C)coc32)oc1=O	-21	-1	1	3	1	51*	3%
O=C(Nc1cccs1)Nc1ccccc1Cl	-5	-14	-3	14	/	2	/
O=C(NCC1CC1)c1ccc(-n2ccnc2)c2ccoc12	/	/	0	/	-1	63*	-3%
CN1OC[C@@H]2CN(C(=O)C3CCCCC3)[C@H](c3ccc(N4CCCCC4)cc3)C[C@@H]21	/	/	/	/	-7	/	/
O=C(NC1(O)C(=O)c2ccccc2C1=O)c1ccccc1	8	7	-2	-6	/	110*	3%
COc1cccc2c1N1C(=O)c3c(C(=O)O)cccc3C1CC2(C)C (stereo unspecified)	-6	6	3	-6	/	101*	-1%
O=C1C(Cl)=C(N2CCCCCC2)C(=O)N1c1ccc(Cl)cc1	-5	0	-1	/	0	0	/
Nc1c(C(=O)O)sc2nc3c(cc12)CCCC3	/	/	2	/	15	8	/
NNC(=O)c1cc(O)c(O)c(O)c1	7	0	-3	1	-19	+	-11%
Cc1[nH][nH]c(=O)c1C(c1ccc(-c2ccccc2C(=O)O)o1)c1c(C)[nH][nH]c1=O	-24	4	6	-2	1	78*	-1%
CN1CCN(c2ccc(NC(=O)Cc3ccccc3)cc2)CC1	-13	-63	-2	67	27	3	/
Cc1ccc(NC(=O)[C@H]2CC(=O)O[C@@H]2c2ccccc2)c(C)c1	/	/	/	/	/	13	/
Cc1c(C)n(Cc2ccccc2)c2ccc(C(=O)OCCN(C)C)cc12	1	-35	-6	40	-1	50*	-19%
